Test results taken from PubChem BioAssay AID1053143 (Broad Institute, 2014).
About 120 (3.5%) of roughly 3,400 compounds were called active. How the calls were made is not given here. A selection follows. Results with a measured potency or affinity are listed apart.

Assay: HepG2 cell cytotoxicity, dose response, cytotoxicity control, ATP luminescence, cherry-pick, activator set 2 (AID 1053143)
Details: HepG2 viability, CellTiter-Glo ATP luminescence, 72 h; series mostly up to 26 µM; activity change, negative = cytotoxicity: at the top concentration

Structure (SMILES) | activity change, negative = cytotoxicity
CCCC(=O)Nc1ccc(C#Cc2ccccc2)cc1 | -0.469% (inactive)
O=C(NC(=O)c1ccccc1)Nc1ccccc1 | 1.49% (inactive)
Cc1ccc(NC(=O)c2ccc(OC(=O)c3cc4ccccc4o3)cc2)cc1 | 4.2% (inactive)
CCOC(=O)C1=C(C)NC(=O)C(C(N)=O)C1c1ccccc1 (stereo not drawn) | -3.34% (inactive)
O=C(NC1CC1)C1Nc2ccc(OC(F)(F)F)cc2C2C=CCC12 (stereo not drawn) | 29.6% (inactive)
O=C(Nc1ccc2c(c1)nc1n2CCOC1)c1ccccc1 | -16.9% (inactive)
COc1cccc(NC(=O)c2cccc(Cl)c2)c1 | -17.7% [at 12 µM] (inactive)
O=C(Nc1nc2ccccc2[nH]1)c1cccc(Cl)c1 | -18.3% (inactive)
COc1ccc2cc3cc(C(=O)N4CCCCC4C)oc3nc2c1 (stereo not drawn) | -0.02% (inactive)
Cc1nn(Cc2ccccc2)c(Cl)c1C(=O)NCCc1ccccc1 | -3.92% (inactive)
CCCn1cnc2cc(NC(=O)c3cccs3)ccc21 | -9.34% (inactive)
O=c1c2ccccc2oc2cc(C#Cc3ccccn3)ccc12 | -1.68% (inactive)
COc1cccc2oc3cc(C#Cc4ccccn4)ccc3c(=O)c12 | -8.47% (inactive)
O=[N+]([O-])c1cc(Cl)ccc1-c1nc(-c2ccccc2)no1 | -7.06% (inactive)
Fc1ccc(-c2cn3cc(C(F)(F)F)cc(Cl)c3n2)cc1 | 1.44% (inactive)
O=C(CCCCn1c(=O)[nH]c2ccsc2c1=O)NCCc1ccccc1 | -18.2% (inactive)
C[C@@H]1ON(C)[C@H]2C[C@H]3c4cc(-c5cc6ccccc6o5)ccc4CCN3C[C@@H]12 | -0.799% (inactive)
O=C(NN=Cc1ccc2c(c1)OCO2)c1ccccc1 | -0.221% (inactive)
O=C(N/N=C/c1ccc2c(c1)OCO2)c1ccc(Br)o1 | -2.64% (inactive)
Cc1occc1C(=O)N/N=C/c1ccc(OCc2ccccc2)cc1 | -26.3% [at 12 µM] (inactive)
COc1cccc(/C=N/NC(=O)c2ccoc2C)c1 | -16.8% (inactive)
O=C(CSc1nnc(-c2ccncc2)o1)Nc1cc(F)ccc1F | -5.14% [at 12 µM] (inactive)
CN(C)c1ccc(-c2ccccc2)nn1 | -12% (inactive)
CCC(=O)NC1=C(Nc2ccc(N)cc2)C(=O)c2ccccc2C1=O | -24% (inactive)
CCc1ccc(NCc2nc3ccccc3c(=O)[nH]2)cc1 | -3.06% (inactive)

Structure (SMILES) | activity change, negative = cytotoxicity
COCC(=O)OCc1cc2cccc(C)c2[nH]c1=O | -13.6% (inactive)
Cc1ccc(N2CC(C(=O)Nc3ccc4c(c3)OCCO4)CC2=O)cc1 (stereo not drawn) | -12.7% (inactive)
Cc1cc(C(=O)NC2CCCCCCC2)ccc1[N+](=O)[O-] | -3.55% (inactive)
O=C(CN1CCOCC1)Nc1ccc(C2CCCCC2)cc1 | 3.28% (inactive)
COc1ccc2nc(-c3ccccc3)[nH]c2c1 | -28.6% (inactive)
COc1ccc(/C=C/C(=O)c2ccccc2)c(OC)c1 | 4.41% (inactive)
Cc1ccc(NC(=O)c2ccc(OCC3CCCO3)cc2)cc1Cl (stereo not drawn) | -31.3% (inactive)
Cc1ccnc(NC(=O)c2ccc(S(=O)(=O)N3CCC(C)CC3)cc2)c1 | -2.07% (inactive)
Cc1cc(NC(=O)c2ccc3nccnc3c2)ccc1Br | -12.6% (inactive)
O=C(NC1=NCCS1)c1ccc(OCC2CCCO2)cc1 (stereo not drawn) | -9.45% (inactive)
COc1cc(Cl)ccc1OCc1cc(C(=O)NC(C)Cc2cnccn2)no1 (stereo not drawn) | -13.1% (inactive)
Cc1ccc(NC(=O)Nc2cccc(C)n2)c(C)c1 | -16.3% (inactive)
Oc1cccc(Nc2nc(O)c(/C=C3\C=Nc4ccccc43)s2)c1 | -8.74% (inactive)
COc1ccc(-c2csc(N(CC3CCCO3)C(=O)c3ccc(C)cc3)n2)cc1 (stereo not drawn) | -14.5% (inactive)
CC(C)CN1CCC(=O)N(CCSc2ccccc2)CC1 | -0.298% (inactive)
O=[N+]([O-])c1ccc(NN=Cc2ccc(O)cc2)nc1 | 2.51% (inactive)
Clc1ccc(/C=N/Nc2ccccn2)cc1 | 3.24% [at 12 µM] (inactive)
COc1ccc(N2CCN(c3ccc(NC(=O)/C=C\C(=O)O)cc3)CC2)cc1 | -5.11% (inactive)
COC(=O)c1sc(-c2ccc(C(C)(C)C)cc2)cc1NC(=O)c1ccccc1C(=O)O | -0.287% (inactive)
CC1CCC(C(C)C)C(=O)/C1=C/c1ccc(N)cc1 (stereo not drawn) | -13.4% (inactive)
Cn1c(=NN=Cc2ccccc2OCCO)sc2ccccc21 | -17.3% (inactive)
COc1ccc(-c2cn(Cc3ccc(C(N)=O)cc3)c(-c3ccncc3)n2)cc1 | -26.3% (inactive)
COc1ncccc1-c1nnn(-c2ccc(C)cc2)n1 | -28.8% (inactive)
COc1ncccc1-c1nnn(-c2ccccc2)n1 | -15.1% (inactive)
CCCCn1c(SCC2CCCCO2)nc2cc(S(N)(=O)=O)ccc21 (stereo not drawn) | -22.6% (inactive)

Structure (SMILES) | activity change, negative = cytotoxicity
O=C(Cn1nnc2ccccc21)c1ccc(Cl)cc1 | -7.73% (inactive)
c1ccc(-n2ncc3c(NCCN4CCOCC4)ncnc32)cc1 | -15.4% (inactive)
COc1ccccc1C(=O)Nc1nnc(SCC(=O)NCC2CCCO2)s1 (stereo not drawn) | -5.08% (inactive)
Cn1c(=O)c(C(=O)NCC2CCCO2)c(O)c2ccccc21 (stereo not drawn) | -4.84% (inactive)
CC1(c2ccccn2)Nc2ccccc2-c2nc3ccccc3n21 (stereo not drawn) | -6.75% (inactive)
NC(=O)c1ccccc1NC(=O)/C=C/c1ccccc1 | 14% (inactive)
Cc1cccc(Cc2cnc(NC(=O)c3ccc(C)o3)s2)c1 | -22.4% (inactive)
Cc1ccc(C(=O)Nc2nc3c(s2)CCCC3)o1 | -19.8% (inactive)
O=C(Nc1nccs1)c1ccc(-c2ccc(F)cc2)o1 | -7.12% (inactive)
COC(=O)c1c(NC(=O)c2ccc(C)o2)sc2c1CCCCC2 | 19.4% (inactive)
CCCCN(C(=O)Cc1cccs1)c1nnc(-c2cccnc2)s1 | 1.27% (inactive)
O=C(NCCc1ccc(Cl)cc1)c1ccc2c(c1)OCO2 | -4.91% (inactive)
Cc1cccc(OCC(=O)Nc2nccs2)c1C | -2.78% (inactive)
CC(C)(C)NC(=O)Nc1ccc(Br)cc1 | -21.4% (inactive)
O=C1c2ccncc2C(=O)N1CNc1ccc(Cl)cc1 | -11.6% (inactive)
O=C(Cc1nc2ccccc2[nH]c1=O)c1ccc(Cl)cc1 | 15.3% (inactive)
O=C(O)c1ccc(/C=C(\c2nc3ccccc3[nH]2)c2nc3ccccc3s2)cc1 | 12.7% (inactive)
CCc1cc(C(=O)COc2ccc(F)cc2)c(O)cc1O | -6.69% (inactive)
CC1(C)Cc2c(c(N3CCOCC3)nc3sc(C(=O)Nc4ccccc4)c(N)c23)CO1 | -10.1% (inactive)
CN(C)c1ccnc2sc(C(=O)c3ccccc3)c(N)c12 | -10.8% (inactive)
CCCCN1CCc2c([nH]c3ccc(C)cc23)C1=O | -7.17% (inactive)
O=C1CCC(c2ccccc2)c2ccccc21 (stereo not drawn) | -5.58% (inactive)
Cn1ccc(NC(=O)c2ccc(Cl)cc2Cl)n1 | 9.45% (inactive)
O=C(Nc1ccc2ccccc2c1)c1ccc(Cl)cc1Cl | -13% (inactive)
O=C(NCCO)c1ccc2c3n(nc2c1)-c1ccc(Cl)cc1CO3 | -13.4% (inactive)

Structure (SMILES) | activity change, negative = cytotoxicity
CN(C)CCN1C(=O)C(=O)/C(=C(/O)c2ccc3c(c2)OCCO3)C1c1ccccn1 (stereo not drawn) | -7.51% (inactive)
COc1cccc(/C=C/C(=O)NNC(=O)c2ccccc2)c1OC | -12.3% (inactive)
CSc1nc(Cl)cc(Nc2ccc(O)cc2)n1 | -0.166% (inactive)
Cc1cccc(C(=O)OCC(=O)c2c(C)[nH]c3ccccc23)c1O | 0.746% (inactive)
Cc1cccc(NC(=O)c2c(O)c3ccccc3[nH]c2=O)c1 | -15.7% (inactive)
Nn1c(SCc2c(F)cccc2F)nnc1-c1ccccn1 | -0.861% (inactive)
O=C(Nc1ccc(NC(=O)c2cccs2)cc1Cl)c1ccco1 | 12.9% (inactive)
CCC(=O)Nc1ccc(NC(=O)c2ccco2)c(OC)c1 | 67.7% (inactive)
Cc1cccc(NC(=O)c2ccccn2)c1C | 5.79% (inactive)
CC1(O)C(c2ccccc2)=Nc2ccccc21 (stereo not drawn) | -24.2% (inactive)
O=C(c1cc(COc2c(F)cccc2F)on1)N1C[C@H]2CC[C@H]1C2 | -1.5% (inactive)
Cc1ccc(-n2nc3ccc(N)cc3n2)cc1C | -0.701% (inactive)
CC(C)c1ccc(-n2nc3ccc(N)cc3n2)cc1 | -17.6% (inactive)
CC(=O)c1ccc2c(c1)Cc1cc(C(C)=O)ccc1-2 | -12.1% (inactive)
CC1CCc2sc(C(=O)NC3CCCCC3)cc2C1 (stereo not drawn) | -10.7% (inactive)
Cc1ccsc1/C=N/Nc1nc2ccccc2[nH]1 | -6.65% (inactive)
C=CCn1cc(/C=N/Nc2nc3ccccc3[nH]2)c2ccccc21 | -43.7% (inactive)
Fc1ccccc1-c1ccc(/C=N/Nc2nc3ccccc3[nH]2)o1 | -16.3% (inactive)
C(=N\Nc1nc2ccccc2[nH]1)/c1cccs1 | 1.51% (inactive)
C(=C\c1ccccc1)/C=N/Nc1nc2ccccc2[nH]1 | -9.79% (inactive)
Clc1nc2ccccc2cc1/C=N/Nc1nc2ccccc2[nH]1 | -7.1% (inactive)
Cc1ccc(/C=N/Nc2nc3ccccc3[nH]2)s1 | -17.2% (inactive)
C(=N\Nc1nc2ccccc2[nH]1)/c1ccc2c(c1)OCCO2 | -13.2% [at 12 µM] (inactive)
O=C(COC(=O)CC1CCCC1)Nc1cc2c(cc1Cl)C(=O)c1ccccc1C2=O | -25.4% (inactive)
O=C(O)CC1=C(Nc2ccccc2)C(=O)N(c2ccccc2)C1c1ccc(Br)cc1 (stereo not drawn) | 21.9% (inactive)

Structure (SMILES) | activity change, negative = cytotoxicity
COC(=O)C(C)N1C(=O)S/C(=C/c2cc(C)n(-c3ccccn3)c2C)C1=O (stereo not drawn) | -4.21% (inactive)
Cc1cccc(-n2ncc3c(NCCCO)ncnc32)c1 | 4.41% (inactive)
O=C(CCNC(=O)c1ccc(Br)cc1)Nc1ccc(S(=O)(=O)N2CCOCC2)cc1 | -8.39% (inactive)
C=CCc1c(C)nc2cc(-c3ccccc3)[nH]n2c1=O | -7.02% (inactive)
Cc1ccc2oc(C(=O)N(C)Cc3ccon3)c(C)c2c1 | -6.74% (inactive)
C(/C=C/c1ccccn1)=C\c1ccccc1 | -22.6% (inactive)
COc1ccc2cc3cc(C(=O)N4CCCC(C)C4)oc3nc2c1 (stereo not drawn) | -14% (inactive)
Cn1c(NC(=O)c2ccccc2F)c(-c2cccs2)c(=O)c2ccccc21 | -4.75% (inactive)
COc1ccc(N=NC2=C(O)CC(C)(C)CC2=O)cc1 | -13.4% (inactive)
Cc1cc2nn(-c3ccccc3)nc2cc1NC(=O)c1cccs1 | -10.6% (inactive)
CC(=O)Nc1cccc(-n2nnc(SCC(=O)c3ccccc3)n2)c1 | -12.8% (inactive)
CCC(=O)Nc1ccc2nn(-c3ccc(F)cc3)nc2c1 | -11.6% (inactive)
CCC(=O)Nc1cc(C(=O)OCC(=O)c2ccccc2Cl)ccc1C | -11.1% (inactive)
CCCC(=O)Nc1ccc2oc(-c3cccnc3)nc2c1 | -9.19% (inactive)
Cc1ccc(NC(=O)Nc2cccc(C)n2)cc1 | -7.97% [at 6 µM] (inactive)
CC(=O)Nc1cccc(NC(=O)CCCC(=O)O)c1 | -2.64% (inactive)
O=C(CC(=O)c1ccccc1)Nc1ccccc1 | 0.16% (inactive)
O=C(Nc1cc(F)c(Br)cc1F)c1ccc(Cl)cc1 | 4.77% (inactive)
Cc1cnc(NC(=O)c2ccc3ncsc3c2)s1 | -12.4% (inactive)
NC(=O)Cc1c[nH]c2cccc(O)c12 | -2.19% (inactive)
CCn1c(O)c(C#N)c(C)cc1=O | 20.8% (inactive)
c1csc(-c2nc(N3CCCCC3)no2)c1 | -5.95% (inactive)
O=C(Nc1ccc(F)cc1F)c1csc(-c2cccs2)n1 | -6.08% (inactive)
